From PubChem BioAssay (EPA / NIEHS)
Inconclusive results are not listed. Active and inactive are the calls of the source. The calls were made as follows: active = hit-call score of the fitted dose curve at least 0.9, where 1 is the maximum; inconclusive = response in the unintended direction; inactive = score below 0.9.

What was measured:
[1] = TOX21_p53_BLA_p2_viability: Viability Assessment in the Tox21 HCT-116 p53 Agonism Beta-lactamase Assay, Phase 2 (AID 2283591);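 also: actives lower the ATP signal meaning cytotoxicity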
Method in brief: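 Cytotoxicity readout: CellTiter-Glo ATP luminescence, 30 min at room temperature, after the beta-lactamase read. Cells were HCT116 exposed 16 h at 37C to compounds pin-transferred at 217-fold dilution from DMSO stocks.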

[2] = target: Cellular tumor antigen p53 (Homo sapiens) (UniProt P04637); test: TOX21_p53_BLA_p2_ratio: Tox21 HCT-116 p53 Agonism Beta-lactamase Assay, Ratio, Phase 2 (AID 2283592)
Method in brief: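 Readout: blue/green (460/530 nm) FRET emission ratio after 2 h CCF4-AM loading at room temperature, excitation 405 nm. HCT116 p53 bla cells, 16 h compound exposure at 37C, 5% CO2; agonist direction fitted against DMSO baseline.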

[3] = TOX21_p53_BLA_p3_viability: Viability Assessment in the Tox21 HCT-116 p53 Agonism Beta-lactamase Assay, Phase 3 (AID 2283593);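 also: cells exposed to compound for 16 h before reading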
Method in brief: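 Cellular ATP was quantified by CellTiter-Glo luminescence, read after 30 min at room temperature. Beforehand, HCT116 cells (4000/well) received compound 5 h post-seeding, 217-fold diluted from DMSO, then incubated 16 h at 37C.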

[4] = target: Cellular tumor antigen p53 (Homo sapiens) (UniProt P04637); test: TOX21_p53_BLA_p3_ratio: Tox21 HCT-116 p53 Agonism Beta-lactamase Assay, Ratio, Phase 3 (AID 2283596)
Method in brief: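 Cells were seeded at 4000/well, rested 5 h at 37C, then dosed with DMSO compound solutions (217-fold dilution) for 16 h. CCF4-AM substrate was loaded for 2 h at room temperature, and the 460/530 nm emission ratio was fitted for gain of signal versus DMSO.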

[5] = TOX21_p53_BLA_p4_viability: Viability Assessment in the Tox21 HCT-116 p53 Agonism Beta-lactamase Assay, Phase 4 (AID 2283597);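 also: hits lower the luminescence signal meaning cytotoxicity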
Method in brief: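 ATP content by CellTiter-Glo luminescence, 30 min RT, read after the beta-lactamase ratio step. Cells: HCT116, 4000/well, compound added after 5 h, exposure 16 h at 37C. Signal loss = reduced viability.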

[6] = TOX21_p53_BLA_p5_viability: Viability Assessment in the Tox21 HCT-116 p53 Agonism Beta-lactamase Assay, Phase 5 (AID 2283600)
Method in brief: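 ATP luminescence (CellTiter-Glo, 30 min, RT) served as the viability read-out, with loss of signal indicating cytotoxicity. Compounds in DMSO were pinned at a 217-fold dilution onto 4000 cells/well and incubated 16 h, 37C.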

[7] = target: Cellular tumor antigen p53 (Homo sapiens) (UniProt P04637); test: TOX21_p53_BLA_p4_ratio: Tox21 HCT-116 p53 Agonism Beta-lactamase Assay, Ratio, Phase 4 (AID 2283601)
Method in brief: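 Signal is the blue/green (460nm/530nm) ratio of cleaved versus uncleaved CCF4-AM substrate, read after 2 h substrate loading. Cells were HCT116 carrying the p53-responsive beta-lactamase reporter, dosed 16 h at 37C, 5% CO2; CellTiter-Glo measured in parallel.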

[8] = target: Cellular tumor antigen p53 (Homo sapiens) (UniProt P04637); test: TOX21_p53_BLA_p5_ratio: Tox21 HCT-116 p53 Agonism Beta-lactamase Assay, Ratio, Phase 5 (AID 2283599)
Method in brief: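 Beta-lactamase reporter ratio (blue 460 nm over green 530 nm, 405 nm excitation) after 2 h CCF4-AM loading, in HCT-116 cells exposed 16 h at 37 C to compounds pinned at 217-fold dilution. Increases relative to DMSO baseline scored.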

Sequence of Cellular tumor antigen p53 (Homo sapiens) (P04637 whole entry, looked up): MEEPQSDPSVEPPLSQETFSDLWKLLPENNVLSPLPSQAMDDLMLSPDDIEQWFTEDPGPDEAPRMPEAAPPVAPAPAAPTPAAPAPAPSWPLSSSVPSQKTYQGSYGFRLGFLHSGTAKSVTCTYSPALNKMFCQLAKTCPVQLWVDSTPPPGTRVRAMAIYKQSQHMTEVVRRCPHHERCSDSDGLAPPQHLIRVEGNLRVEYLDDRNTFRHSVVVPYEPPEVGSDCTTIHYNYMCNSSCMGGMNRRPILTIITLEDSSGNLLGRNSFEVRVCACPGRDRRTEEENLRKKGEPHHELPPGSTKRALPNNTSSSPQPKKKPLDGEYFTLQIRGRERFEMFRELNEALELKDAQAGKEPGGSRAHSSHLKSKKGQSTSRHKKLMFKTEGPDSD

| Compound | outcome [1] | outcome [2] | outcome [3] | outcome [4] | outcome [5] | outcome [6] | outcome [7] | AC50 [1] | AC50 [2] | AC50 [3] | AC50 [4] | AC50 [8] | AC50 [6] | AC50 [7] |
| --- | --- | --- | --- | --- | --- | --- | --- | --- | --- | --- | --- | --- | --- | --- |
| O=C/C=C/c1ccco1 | inactive | inactive | inactive | inactive | inactive | inactive | inactive | – | – | – | – | – | – | – |
| CC(O)C(=O)[O][Hg][c]1ccccc1 (stereo unspecified) | – | – | – | – | – | – | – | 2.69 µM (active) | 9.88 µM (active) | 0.648 µM (active) | 2.21 µM (active) | 2.92 µM (active) | 1.59 µM (active) | 5.92 µM (active) |
| c1ccc2c(c1)[nH]c1cnccc12 | inactive | inactive | inactive | – | inactive | inactive | inactive | – | – | – | 46.1 µM (active) | – | – | – |
